Reference: PubChem BioAssay (Tox21)
Results filed as inconclusive are left out. Entries that show only a call come without a potency. The source holds several records for some structures; these can differ, active in one and inactive in another. Active and inactive are the calls of the source. Calls follow the shape of the dose curve; as a rule, active = well fitted inhibition curve with a large enough effect in the repeat runs; inconclusive = weak or mixed curves; inactive = no such curve, though single readings can be large or run the other way.
Potency is read from the fitted curve at half-maximal effect.

What follows are compounds tested against Estrogen receptor (Homo sapiens) (UniProt P03372) (assay: qHTS assay to identify small molecule antagonists of the estrogen receptor alpha (ER-alpha) signaling pathway using the BG1 cell line in the presence of 0.1 nM 17-beta-estradiol (AID 1259244; also: nearly all actives have a fitted effect of over 50% in size)). Settings: VM7Luc4E2 (BG1) ERE-luciferase, antagonist mode, 0.1 nM E2, 22 h; series mostly up to 92.4 µM; activity change, negative = inhibition: at the top concentration.
Sequence of Estrogen receptor (Homo sapiens) (P03372 whole entry, looked up): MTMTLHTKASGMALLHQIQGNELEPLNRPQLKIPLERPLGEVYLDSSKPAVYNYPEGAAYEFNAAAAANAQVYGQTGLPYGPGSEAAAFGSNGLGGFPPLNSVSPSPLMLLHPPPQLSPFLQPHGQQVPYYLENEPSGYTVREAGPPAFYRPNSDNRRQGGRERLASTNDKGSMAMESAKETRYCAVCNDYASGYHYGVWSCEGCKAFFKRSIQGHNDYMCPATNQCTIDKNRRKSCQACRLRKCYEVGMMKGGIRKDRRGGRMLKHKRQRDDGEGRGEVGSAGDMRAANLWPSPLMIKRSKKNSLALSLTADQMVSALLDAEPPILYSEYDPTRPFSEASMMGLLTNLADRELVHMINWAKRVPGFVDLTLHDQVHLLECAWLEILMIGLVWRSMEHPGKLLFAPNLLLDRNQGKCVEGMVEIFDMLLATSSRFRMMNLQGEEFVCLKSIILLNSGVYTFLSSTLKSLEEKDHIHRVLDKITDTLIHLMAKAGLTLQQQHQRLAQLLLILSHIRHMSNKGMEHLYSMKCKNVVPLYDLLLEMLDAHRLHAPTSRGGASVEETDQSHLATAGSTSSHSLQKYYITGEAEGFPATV
Source text: National Center for Advancing Translational Sciences [NCATS]
NIH Chemical Genomics Center [NCGC]
U.S. Environmental Protection Agency [EPA]
National Institutes of Environmental Health Sciences [NIEHS]
National Toxicology Program [NTP]
U.S. Food and Drug Administration [FDA]
Estrogen receptor (ER), a member of the nuclear hormone receptor plays an important role in development, metabolic homeostasis and reproduction. Two subtypes of ER, ER-alpha and ER-beta, have similar expression patterns with some uniqueness in both types. Endocrine disrupting chemicals (EDCs) and their interactions with steroid hormone receptors like ER causes disruption of normal endocrine function. Therefore, it is important to understand the effect of environmental chemicals in ER signaling pathway. For identifying ER antagonists, VM7Luc4E2 cell line was used to screen against Tox21 compound libraries.
VM7Luc4E2 cell line (provided by Denison MS, University of California) endogenously express full-length ER-alpha and is stably transfected with a plasmid containing four estrogen responsive elements (ERE) upstream of a luciferase reporter gene. The current screening for identification of ER-alpha inhibitors against Tox21 compound libraries used lower concentration (0.1 nM) of 17beta-Estradiol as a stimulator.
Tox21 Assay Protocol Summary:
VM7Luc4E2 cells were cultured in phenol red free assay medium containing 10% charcoal stripped FBS for 5 days prior to the assay. The cells were dispensed at 4,000 cells/well in 4 uL of assay medium into white wall/solid-bottom 1536-well plates (Corning Life Sciences, Corning, NY) using a Multidrop Combi (ThermoFisher Scientific, Waltham, MA) dispenser. After the assay plates were incubated at 37C and 5% CO2 for 24 hr, 23 nL of compounds dissolved in DMSO, positive controls or DMSO only was transferred to the assay plates by a Pintool station (Kalypsys, San Diego, CA). The transfer of compounds was followed by the addition of 1 uL of 0.1 nM (final concentration) agonist (17beta-Estradiol)/assay medium using a Flying Reagent Dispenser (FRD, Aurora Discovery, San Diego, CA). The plates were incubated at 37C and 5% CO2 for 22 hr. For luciferase reporter gene assay, 4 uL of ONE-Glo reagent (Promega Corporation, Madison, WI) was added to each well using the FRD and after 30 min incubation at room temperature luminescence intensity was measured using ViewLux plate reader (PerkinElmer, Shelton, CT).
For CCNC(=S)NCC, the Potency was “inactive”. In the case of CCO[Si](CCCN)(OCC)OCC, the Potency is reported as “inactive”. In the case of C[Si]1(C)O[Si](C)(C)O[Si](C)(C)O[Si](C)(C)O1, the Potency is reported as “inactive”. NCCN1CCNCC1 was tested, and the Potency was “inactive”. With O=c1[nH]cnc2[nH]ncc12 the “activity change, negative = inhibition” value was 6.65% [at 42.5 µM] (inactive). For CC(=O)Oc1ccc(C)cc1, the Potency was “inactive”. In the case of CC1(C)NC(=O)NC1=O, the Potency is reported as “inactive”. With C=CC(C)CCCC(C)(C)O (stereo not given) the Potency was “inactive”. With CC(C)(Oc1ccc(CCNC(=O)c2ccc(Cl)cc2)cc1)C(=O)O the Potency was “inactive”. In the case of CCCCCCCO, the Potency is reported as “inactive”. CCCCCC(=O)O was tested, and the Potency was “inactive”. With O=C1CCCC1 the Potency was “inactive”. CC(C)CC(C)O (stereo not given) was tested, and the Potency was “inactive”. In the case of CC(C)=CCl, the Potency is reported as “inactive”. In the case of CCO[Si](CCC#N)(OCC)OCC, the Potency is reported as “inactive”. In the case of CCCCC(C=O)CC (stereo not given), the Potency is reported as “inactive”. CCCCCCCCCCCC(=O)OC was tested, and the Potency was “inactive”. In the case of OC1C(O)C(O)C(O)C(O)C1O (stereo not given), the Potency is reported as “inactive”. For O=C(O)c1ccccc1C(=O)O, the Potency was “inactive”. In the case of Cc1ccc(C(C)C)c(O)c1, the Potency is reported as “inactive”. With CCc1ccccc1CC the Potency was “inactive”. In the case of Cc1ccc([N+](=O)[O-])cc1S(=O)(=O)O, the Potency is reported as “inactive”. In the case of CC(=O)OCc1ccco1, the Potency is reported as “inactive”. With c1ccc2c(c1)Cc1ccccc1-2 the Potency was “inactive”. In the case of CCCCOC(=O)c1ccc(N)cc1, the Potency is reported as “inactive”. For O=C(O)c1ccc(S(=O)(=O)N(Cl)Cl)cc1, the Potency was 38.8 µM (active) and inactive. With Brc1ccc(Br)c(Br)c1 the Potency was “inactive”. In the case of CCNc1cccc(C)c1, the Potency is reported as “inactive”. With COCCCN the Potency was “inactive”. In the case of CNC(=O)Oc1ccc2c(c1)[C@]1(C)CCN(C)[C@@H]1N2C, the Potency is reported as “inactive”. In the case of CCOCC(=O)O, the Potency is reported as “inactive”. CCCCCCCCCCCCCCCCO was tested, and the Potency was “inactive”. With CCOC(=O)n1ccn(C)c1=S the Potency was “inactive”. For CC(C)OP(=O)(CP(=O)(OC(C)C)OC(C)C)OC(C)C, the Potency was “inactive”. In the case of CNC(=S)N(C)C, the Potency is reported as “inactive”. COc1ccc(OC)cc1 was tested, and the Potency was “inactive”. In the case of C=CC(=O)OCCC(=O)O, the Potency is reported as “inactive”. With CC(CCl)OP(=O)(OC(C)CCl)OC(C)CCl (stereo not given) the Potency was “inactive”. COc1ccc(N)c(C)c1 was tested, and the Potency was “inactive”. With COc1ccc([N+](=O)[O-])cc1N the Potency was “inactive”.
